Test results reported in PubChem BioAssay (NCATS).
Inconclusive results are not listed. Entries that show only a call come without a potency. Unmarked numbers belong to inactive results. Active and inactive are the calls of the source. The call rests on the fitted dose curve; in most records, active means well fitted cell-killing curve with a large enough effect; inconclusive means small, poorly fitted or top-dose-only effect, or effect the other way; inactive means flat fitted curve, though single readings scatter.

What follows are molecules tested on Tov112D (assay: Primary qHTS to identify gynecologic anti-cancer compounds using libraries of approved drugs and bioactive compounds (AID 1345084; further: nearly all actives have a fitted effect of over 55% in size)). Conditions: Gynecologic cancer cell panel viability, ATPlite luminescence, 48 h; series mostly up to 57.5 µM.
In short: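 48 h compound exposure at 37 C, 5% CO2; five-point qHTS. ATPlite luminescence readout of cell ATP.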
C1CCC[C@H]2CCCN3CC[C@@H](CCCCCC[C@@H]4CCCN5CC[C@@H](CC1)O[C@@H]45)O[C@@H]23 gave an activity change, negative = cytotoxicity of 2.94% [at 0.155 µM].
With Cc1[nH]c2ccccc2c1C1=C(NCCc2ccc(F)cc2)C(=O)N(C)C1=O the Potency was “inactive”.
OC[C@H]1O[C@@H](O[C@H]2[C@H](OCCc3ccccc3)O[C@H](CO)[C@@H](O)[C@@H]2O)[C@H](O)[C@@H](O)[C@@H]1O was tested, and the Potency was “inactive”.
C=C1[C@@H]2CC[C@@H]3[C@@](CCC4C(C(=O)O)(C(=O)O)C[C@@H](O[C@@H]5O[C@H](CO)[C@@H](O)[C@H](O)[C@H]5OC(=O)CC(C)C)C[C@]43C)(C2)[C@H]1O (some centres not stated) was tested, and the Potency was “inactive”.
CC(=O)C1=C(C)N(c2cccc(C(F)(F)F)c2)C(=O)N[C@H]1c1ccc(C#N)nc1 showed an activity change, negative = cytotoxicity of -8.52% [at 11.6 µM].
Molecule CC(CCC1(O)OC2CC3C4CCC5CC(O[C@@H]6O[C@H](CO)[C@@H](O)[C@H](O)[C@H]6O[C@@H]6O[C@@H](C)[C@H](O)[C@@H](O)[C@H]6O)C(O)CC5(C)C4CCC3(C)C2C1C)CO[C@@H]1O[C@H](CO)[C@@H](O)[C@H](O)[C@H]1O (some centres not stated) has an activity change, negative = cytotoxicity of 18.3% [at 11.6 µM].
OCC1OC(Oc2cc(O)cc(/C=C/c3ccc(O)cc3)c2)C(O)C(O)C1O (configuration not stated) was tested, and the Potency was “inactive”.
For CCC(C)/C=C(C)/C=C/c1cc2c(cn1)C(=O)C(C)(OC(C)=O)C(O)=C2Cl (configuration not stated), the Potency was “inactive”.
With CC1=CC(=O)CC(C)(C)[C@@]1(O)CC[C@@H](C)O[C@@H]1O[C@H](CO)[C@@H](O)[C@H](O)[C@H]1O the Potency was “inactive”.
CC1(C)CCC[C@@]2(C)C1[C@H](OC(=O)/C=C/C=C/C(=O)O)C=C1COC(=O)[C@@]12O (some centres not stated) was tested, and the Potency was “inactive”.
For O=C1NC2CCc3nc4ccccc4c(=O)n3C2=Nc2ccccc21 (configuration not stated), the Potency was “inactive”.
CC(C)[N+]1(C)C2CCC1CC(OC(=O)C(CO)c1ccccc1)C2 (configuration not stated) was tested, and the Potency was “inactive”.
In the case of COc1cc2oc(-c3ccc(O)cc3O)cc2c(OC)c1CC=C(C)C, the Potency is reported as “inactive”.
With CC(=O)OC1C(O)CC2(C)C(CCC(C)C23Cc2c(O)cc(CO)c(C=O)c2O3)C1(C)C (configuration not stated) the Potency was “inactive”.
With Cc1[nH]nc(C(F)(F)F)c1Cc1sc2c(c1C(=O)N1C[C@](C)(O)CO1)c(=O)n(C)c(=O)n2C(C)C the Potency was “inactive”.
For O=C(CC1C(=O)Nc2ccccc21)OC[C@H]1O[C@@H](OCCc2ccc(O)cc2)[C@H](O)[C@@H](O)[C@@H]1O (some centres not stated), the Potency was “inactive”.
In the case of CC1CCC23COC(=O)C2=CC(O)CC3C1(C)CCC1=CC(O)OC1=O (configuration not stated), the Potency is reported as “inactive”.
